Compound activity (PubChem)
SKN-1 inh = C. elegans SKN-1 inhibition; inhibition, % at 21.8 µM; 0.49% of 360,000 active; AID 624304; C. elegans VP596 Pgst-4::GFP/RFP ratio, acrylamide-induced, 24 h;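 active = interference check ratio from 0.5 to 1.5 plus GFP to RFP signal ratio inhibition reaching or exceeding a fixed threshold, cut at about 30% in these data, passing the limit was not always enough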
MEKK2wt PB1 HTS = raises or lowers MEK5 binding to wildtype human MEKK2 PB1 domain. 1.1% of 290,000 active. binding response (% of control), % at 10 µM. Q9Y2U5. bead flow cytometry, Alexa488-MEK5 binding to MEKK2 WT; actives lie on both sides; in the data active = binding response below about 67% or above about 130%
NRP1-CendR mod = alters CendR peptide binding to human NRP-1. FAM-RPARPAR peptide binding to NRP-1, fluorescence polarization. inhibition, % at 25 µM. 0.85% of 360,000 active. AID 602438;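 active = inhibition or corrected inhibition above about 18%, plus a signal ratio from 0.5 to 1.5, limit read from the data, passing the limit was not always enough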
MEKK3 PB1 HTS = MEKK3-MEK5 PB1 interaction, increase or decrease; Q99759; 1.4% of 290,000 active; bead-based flow cytometry, Alexa488-MEK5 binding to MEKK3; actives lie on both sides; 0 = blocked by unlabeled MEK5, 100 = vehicle; binding response (% of control), % at 10 µM;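 active = binding response more than 3 SD above or below the average of its plate-row segment, actives on both sides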;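 note: Alexa488 bead fluorescence after subtracting the streptavidin-only scavenger bead signal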
Target sequence (Q99759 whole entry, looked up): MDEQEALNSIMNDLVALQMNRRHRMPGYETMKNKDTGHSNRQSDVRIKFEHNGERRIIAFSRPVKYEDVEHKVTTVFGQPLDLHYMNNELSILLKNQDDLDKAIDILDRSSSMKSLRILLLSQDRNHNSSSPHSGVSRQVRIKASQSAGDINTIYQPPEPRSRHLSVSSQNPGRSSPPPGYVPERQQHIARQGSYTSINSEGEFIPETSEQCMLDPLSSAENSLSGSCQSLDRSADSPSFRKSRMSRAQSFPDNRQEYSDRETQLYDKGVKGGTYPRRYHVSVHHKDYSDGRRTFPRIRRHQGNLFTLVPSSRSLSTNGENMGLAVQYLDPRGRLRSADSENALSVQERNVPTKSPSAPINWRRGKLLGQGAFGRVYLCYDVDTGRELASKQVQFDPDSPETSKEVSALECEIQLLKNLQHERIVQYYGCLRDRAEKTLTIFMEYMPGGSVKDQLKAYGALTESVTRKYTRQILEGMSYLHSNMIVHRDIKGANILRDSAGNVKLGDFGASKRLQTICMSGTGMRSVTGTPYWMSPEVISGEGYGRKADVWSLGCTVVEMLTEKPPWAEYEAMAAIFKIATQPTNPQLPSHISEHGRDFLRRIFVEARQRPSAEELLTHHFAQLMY
MEKK2mut PB1 HTS = signal of MEK5 binding to mutant human MEKK2 PB1 domain | percent response, % at 10 µM | AID 1530 | 0.35% of 290,000 active | bead flow cytometry, Alexa488-MEK5 binding to MEKK2 mutant; in the data active = percent response above about 24%, passing the limit was not always enough
The depositor's hits bear a star; nt = no result shown; [ ] = another dose, or the depositor's remark. Rows were chosen to be rich in hits. Some 3.2% of all compounds tested hit in one or more screens of this group.

SMILES | SKN-1 inh | MEKK2wt PB1 HTS | NRP1-CendR mod | MEKK3 PB1 HTS | MEKK2mut PB1 HTS
Cc1ccc(S(=O)(=O)c2ccc([N+](=O)[O-])cn2)cc1 | 6.4 | 103.0 | 6.0 | 105.0 | 8.0
CN(CCO)c1ccc(C=NNc2ccc([N+](=O)[O-])cc2S(=O)(=O)Nc2ccccc2C(=O)O)cc1 | 17.7 | nt | -130.8 | nt | nt
O=C(CN(C(=O)CCC(=O)Nc1ccccn1)c1ccccc1F)NCc1ccc2c(c1)OCO2 | 2.6 | 101.0 | 1.3 | 100.0 | -3.0
O=C1C(NS(=O)(=O)c2ccccc2)=C(N2CCN(c3ccc(F)cc3)CC2)C(=O)c2ccccc21 | 8.3 | 101.0 | 0.4 | 103.0 | 4.0
O=C(Nc1ccc(Cl)cc1)C1C2CCC3C(CCC21)C3(Cl)Cl (stereo not drawn) | -14.1 | 101.0 | 16.3 | 100.0 | 3.0
COc1ccc(OC)c(NC(=O)C2(C)CCN2CCOc2ccccc2)c1 (stereo not drawn) | 4.2 | nt | -1.6 | nt | nt
O=C(Nc1nnc([C@H]2C[C@H](O)[C@@H](CO)O2)s1)NC1CCCCC1 | 6.5 | nt | -2.2 | nt | nt
Cc1cccc(Cn2c(=O)c3c(nc4n3CCN4Cc3ccco3)n(C)c2=O)c1 | -22.3 | 2.0*[inhibitor] | -3.2 | 2.0*[inhibitor] | -16.0
Cc1ccc(S(=O)(=O)NC(=NC2CCCCC2)c2ccc(Cl)cc2)cc1 | 8.6 | 99.0 | 20.7* | 101.0 | -1.0
COc1cc(/C=N/N=C2\CC3CCC2(C)C3(C)C)ccc1O (stereo not drawn) | -10.5 | nt | 22.6* | nt | nt
CC1=NN(c2ccccc2)C(=O)/C1=C/C=C/C=C/N(C)C | 66.0* | 94.0 | -263.4 | 102.0 | -6.0
O=[N+]([O-])c1ccc(N2CCc3ccccc3C2)cc1 | 44.5* | 105.0 | 5.1 | 105.0 | 5.0
CCOc1cc(OCC)cc(C(=O)NCCN2CCC(n3c(=O)[nH]c4ccccc43)CC2)c1 | 0.2 | nt | 1.6 | nt | nt
COc1ccccc1C(=O)NN(C)C1=NS(=O)(=O)c2ccccc21 | 16.7 | 111.0 | 19.7* | 107.0 | 6.0
C[C@@H]1CN([C@H](C)CO)C(=O)CCCn2cc(nn2)CO[C@H]1CN(C)S(=O)(=O)c1cccc(C#N)c1 | 7.8 | nt | -15.1 | nt | nt
Cc1onc(-c2ccccc2)c1C(=O)c1ccccc1 | -11.2 | 102.0 | 0.3 | 103.0 | 1.0
O=C(NCCO)c1cccc(-c2cnc3cccnn23)c1 | -1.0 | nt | 7.9 | nt | nt
CC(C)n1c(NCCO)nc2ccccc21 | 4.2 | 85.0 | 25.8* | 98.0 | -13.0
O=S1(=O)CCOC[C@H](Cc2ccccc2)N1Cc1ccccc1F | 9.7 | 98.0 | 28.0* | 102.0 | -3.0
C[C@H](CO)N1C[C@H](C)[C@@H](CN(C)Cc2ccc(Cl)c(Cl)c2)Oc2c(NS(=O)(=O)c3cccs3)cccc2C1=O | 10.3 | nt | -1.5 | nt | nt
CCOC(=O)c1c(S(=O)(=O)N(C)Cc2ccco2)c(C)n(C)c1C | 15.1 | 43.0*[inhibitor] | -0.2 | 30.0*[inhibitor] | -53.0
COC(=O)CCC(=O)Nc1cccc2c(NC(=O)CCC(=O)OC)cccc12 | 3.7 | 90.0 | 20.7* | 90.0 | -8.0
CCOc1ccc(S(=O)(=O)Nc2ccc(C(=O)NCC(C)(C)N3CCOCC3)cc2)cc1 | 2.6 | nt | 21.4* | nt | nt
NC(=O)[C@H]1CC2(CC(c3cccc(NC(=O)CC(c4ccccc4)c4ccccc4)c3)=NO2)CN1C(=O)C(c1ccccc1)c1ccccc1 (stereo partly drawn) | 6.7 | 73.0 | 30.3* | 80.0 | -20.0
O=C(C[C@@H]1C=C[C@H](NC(=O)Cc2ccccn2)[C@@H](CO)O1)NCCc1ccccc1 | 13.1 | nt | 5.8 | nt | nt
SMILES | SKN-1 inh | MEKK2wt PB1 HTS | NRP1-CendR mod | MEKK3 PB1 HTS | MEKK2mut PB1 HTS
C=CCn1c(=O)/c(=C/c2ccsc2)s/c1=C(\C#N)C(=O)NCCN1CCOCC1 | -5.8 | nt | -37.0 | nt | nt
COc1ccc(C(=O)Cn2nnc(-c3ccccc3NC(=O)C3CC3)n2)cc1 | -13.5 | 103.0 | 33.2* | 102.0 | 2.0
CCN(CC(=O)NCc1cccs1)C(=O)CCC(=O)c1ccc(C)cc1 | -2.0 | nt | -6.6 | nt | nt
O=C(N/C=C/c1ccco1)Nc1cccc(Cl)c1 | 3.6 | 22.0* | -83.7 | 127.0 | 45.0
CN(C(=O)c1cccc(NC(=O)Cc2cccc(NC(=O)C3CCCN(C(=O)C4CCC4)C3)c2)c1)C1CCC1 (stereo not drawn) | 6.8 | nt | -10.8 | nt | nt
O=C1C(=Cc2ccccn2)CCc2ccccc21 | 38.7* | nt | 4.5 | nt | nt
Cc1ccc(CNC(=O)c2c(-c3ccccc3Cl)noc2C)cc1 | -2.7 | 102.0 | -0.9 | 103.0 | 2.0
Cc1ccc(-n2c(O)c(/C=N/Nc3ccc(S(=O)(=O)N4CCOCC4)cc3[N+](=O)[O-])c3ccccc3c2=O)c(C)c1 | 15.9 | 99.0 | 46.2* | 106.0 | -2.0
O=C(/C(=C(\[O-])c1ccccc1)[n+]1ccc2ccccc2c1)c1ccc(Cl)cc1 | 7.6 | 100.0 | -24.5 | 98.0 | 1.0
CS(=O)(=O)Nc1ccccc1-c1cccc2nccn12 | 13.4 | nt | -8.3 | nt | nt
Cn1c2ccsc2c2ncn(Cc3ccccc3F)c(=O)c21 | -14.1 | nt | 5.9 | nt | nt
CC1=NN(c2ccc(C)cc2)C(=O)/C1=C\C=C\c1ccccc1 | 6.7 | 100.0 | -8.7 | 97.0 | -2.0
Cc1cccc(OCc2nn[nH]n2)c1C | 10.5 | 108.0 | 2.0 | 103.0 | 9.0
Cc1occc1C(=O)N1CCCC(Nc2ccc(F)cc2)C1 (stereo not drawn) | -9.9 | 102.0 | 5.6 | 103.0 | -3.0
Cc1ccc(C(=O)Nc2ccccc2C(=O)Nc2ccccn2)cc1Cl | 3.1 | 100.0 | 27.7* | 95.0 | 0.0
O=C(CN1C(=O)NC2(CCCC2)C1=O)Nc1cc(S(=O)(=O)N2CCOCC2)ccc1OCC(F)(F)F | 40.3* | 100.0 | 8.0 | 100.0 | 3.0
COc1ccc(C(CNC(=O)c2oc3cc(C)c(C)cc3c2C)N2CCCCC2)cc1 (stereo not drawn) | 3.7 | 127.0 | 0.4 | 95.0 | 8.0
C=CCNc1cc(F)ccc1S(=O)(=O)NCC=C | -1.1 | nt | -5.9 | nt | nt
Cc1ccc(C)c(N2CCN(C(=O)c3cc4ccccn4n3)CC2)c1 | -34.0 | 102.0 | 21.0* | 105.0 | 7.0
O=C(NCc1cccs1)c1ccc(-c2ccc(F)c(F)c2)c2ccoc12 | 16.4 | nt | -8.8 | nt | nt
CN1Cc2c(N)cccc2C(c2ccccc2)C1 (stereo not drawn) | 6.7 | 95.0 | 30.1* | 95.0 | 4.0
CN(C(=O)COc1ccccc1)c1nnc(C23CC4CC(CC(C4)C2)C3)s1 | 2.2 | 78.0 | 19.2* | 78.0 | 6.0
C#CCOCCOCCOCCNc1nc(N2CCN(C(=O)C(CCC(=O)O)n3cc(C(N)CC(C)C)nn3)CC2)nc(N2CCN(C(=O)C(Cc3cc4ccccc4[nH]3)n3cc(C(N)Cc4ccc(O)cc4)nn3)CC2)n1 (stereo not drawn) | 20.6 | 131.0 | -4.6 | 105.0 | 19.0
Cc1cc[n+](-c2[nH]c(=O)sc2/C=N/NC([S-])=Nc2ccccc2)cc1C | 1.1 | 104.0 | 34.8* | 127.0 | 0.0
CN(C(=O)Cn1c(=O)oc2ccccc21)C1CCCCC1 | -0.8 | nt | 20.0* | nt | nt
CCCCCCCC(=O)NNC(=O)c1ccc([N+](=O)[O-])cc1 | -0.6 | 96.0 | 2.0 | 95.0 | -2.0
